From PubChem
Most compounds without a hit are left out; they make up all but 9.2% or so of the library.
Rab9 promoter act = activators of Rab9 promoter. Potency, µM (titrated, usually from 9.22 µM), actives largely listed as activators. 2.8% of 320,000 active. Huh7 Rab9 promoter-luciferase reporter, luminescence, 24 h; further: nearly all actives have a fitted effect of over 60% in size
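Measured in stably transfected Huh7 cells bearing a Rab9 promoter–luciferase construct: 24 h compound treatment at 37 °C, followed by luminescence detection.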
FLuc counter = inhibits or activates purified firefly luciferase, miR-21 counter-screen; 6.9% of 360,000 active; purified FLuc, Km substrates, luminescence inhibition; Potency, µM (top dose mostly 57.5 µM), hits mostly inhibitors; P08659; further: nearly all actives have a fitted effect of over 55% in size
Target sequence (P08659 whole entry, looked up): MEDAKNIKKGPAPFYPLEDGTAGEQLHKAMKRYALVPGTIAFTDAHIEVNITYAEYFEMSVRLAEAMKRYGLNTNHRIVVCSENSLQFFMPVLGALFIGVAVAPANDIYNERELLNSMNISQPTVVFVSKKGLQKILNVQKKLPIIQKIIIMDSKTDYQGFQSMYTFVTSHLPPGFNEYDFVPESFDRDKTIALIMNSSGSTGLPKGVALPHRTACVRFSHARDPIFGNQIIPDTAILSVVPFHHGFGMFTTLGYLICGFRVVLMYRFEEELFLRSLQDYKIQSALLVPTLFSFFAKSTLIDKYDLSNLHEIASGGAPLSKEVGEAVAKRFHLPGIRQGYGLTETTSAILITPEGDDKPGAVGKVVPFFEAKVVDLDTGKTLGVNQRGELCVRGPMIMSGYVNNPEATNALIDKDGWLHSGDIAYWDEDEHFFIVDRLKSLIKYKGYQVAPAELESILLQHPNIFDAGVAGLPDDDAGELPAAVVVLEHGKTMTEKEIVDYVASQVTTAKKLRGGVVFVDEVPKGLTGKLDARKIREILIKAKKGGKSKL
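Purified P. pyralis luciferase, 10 nM final, with Km-level 10 uM D-luciferin and 10 uM ATP in 50 mM Tris acetate pH 7.5, 10 mM Mg acetate, 0.01% Tween-20, 0.05% BSA; 6-point qHTS titration about 60 µM downward; luminescence read.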
SMN2 splice enh = increases expression of the SMN2 splice variant | HEK293 SMN2-luciferase splicing reporter, luminescence, 30-36 h | Potency, µM (series often up to 46.1 µM), actives largely listed as activators | 2.8% of 210,000 active; further: nearly all actives have a fitted effect of over 55% in size
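qHTS luciferase splicing reporter: luminescence rises when SMN2 exon 7 is included in transfected HEK293 cells. Compound exposure lasted 30-36 h at 37C, with 4.5 mM final sodium butyrate as control, followed by a ONE-Glo read.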
ELG1 genotoxic = inducers of genotoxicity in HEK293T ELG1-luciferase cells; Potency, µM (doses to about 46 µM), actives largely listed as activators; 1.3% of 330,000 active; HEK293T ELG1-luciferase reporter, luminescence, 16 h; further: nearly all actives have a fitted effect of over 60% in size
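Step 1: seed 2,000 HEK293T ELG1-luciferase cells per well. Step 2: add compound or DMSO, incubate 16 hr at 37 °C. Step 3: ONE-Glo, 30 min at room temperature, read luminescence.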
NPC1 promoter act = activates the NPC1 promoter | Potency, µM (series often up to 9.22 µM), usual class: activators | AID 485313 | Huh7 NPC1 promoter luciferase reporter, 24 h | 2.4% of 320,000 active; further: nearly all actives have a fitted effect of over 60% in size
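Quantitative HTS used a cell-based reporter: Huh7 cells stably bearing the NPC1 promoter upstream of luciferase were treated with compounds for 24 h, and promoter activation was read as luminescence.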
ELG1 repair inh = blocks ELG1-dependent DNA repair in HEK293T cells. Potency, µM (top dose mostly 46.1 µM), actives largely listed as inhibitors. 2.3% of 330,000 active. HEK293T ELG1-luciferase reporter, luminescence, 16 h; DNA damage induced by 5-fluorouridine; further: nearly all actives have a fitted effect of over 55% in size
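DMSO vehicle served as the neutral condition. Each well held 2,000 cells given 5-fluorouridine plus compound; after 16 hr at 37 °C/5% CO2, ONE-Glo was added and luciferase measured 30 min later.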
A number is an active result; - = inactive; ? = inconclusive; . = not tested or not shown. The call rests on the fitted dose curve; in most records, active means well fitted curve in the direction sought with a large enough effect; inconclusive means small, poorly fitted or top-dose-only effect, or another doubt; inactive means no such curve, though single readings can be large; an effect the other way counts as inactive or inconclusive.

SMILES	Rab9 promoter act	FLuc counter	SMN2 splice enh	ELG1 genotoxic	NPC1 promoter act	ELG1 repair inh
COC(=O)c1ccc(NC(=O)CN(c2ccc(OC)cc2)S(C)(=O)=O)cc1	2.5µM	15µM	?	?	?	?
Cc1ccc(CNC(=O)CCCn2c(=O)c3ccccc3n(CC(=O)C(C)(C)C)c2=O)cc1	.	-	-	.	.	.
CC(O)CNc1ncnc2cc(-c3ccc(F)cc3)sc12 (stereo unspecified)	?	11µM	.	?	?	?
CN(c1ccc(C(=O)N/N=C/c2cccc([N+](=O)[O-])c2)cc1)S(=O)(=O)c1ccccc1	-	-	.	-	-	?
Cc1noc(C)c1S(=O)(=O)N1CCCC(C(=O)Nc2ccc(Cl)cn2)C1 (stereo unspecified)	-	-	-	-	-	16µM
COc1cccc(-c2nnc(NC(=O)c3ccc(S(=O)(=O)N4CC(C)OC(C)C4)cc3)o2)c1 (stereo unspecified)	-	-	-	-	-	2.59µM
O=C(Nc1ccc(N2CCOCC2)cc1)c1cc2ccccc2o1	1.8µM	5.4µM	2.8µM	?	3.5µM	?
Cc1ccc(OCC(=O)c2cc(C)n(-c3ccccc3)c2C)c([N+](=O)[O-])n1	-	19µM	-	-	-	-
C=CCNC(=S)Nc1cccc2[nH]ncc12	-	-	-	-	-	-
CCCn1nc2cc(C(=O)NCCc3cccs3)ccc2c1OCC	?	?	15.8µM	-	?	?
COc1cc(/C=N/NC(=O)C(=O)NCc2ccco2)cc(Br)c1O	-	-	.	-	-	-
COc1ccc(Cc2[nH]n3c(=O)c(Cl)c(C)nc3c2-c2ccccc2)cc1	-	?	-	-	-	-
c1ccc(C2CCCN(Cc3nc(CC4CC4)no3)CC2)cc1 (stereo unspecified)	-	24µM	-	-	-	?
O=C(Nn1cnnc1)c1cc(-c2cccc(Br)c2)nc2ccccc12	-	0.85µM	.	?	-	?
O=C(Nc1nc2ccccc2s1)c1cnccn1	0.316µM	2.13µM	6.31µM	0.461µM	1.12µM	?
O=C(O)C1CN(CCCP(=O)(O)O)CCN1 (stereo unspecified)	-	.	-	.	-	.
Cc1ccc(NC(=O)NNC(=O)c2cc3ccccc3cc2O)cc1C	-	-	.	-	-	-
CCN(CC(=O)NCc1ccc(Cl)cc1)C(=O)COc1ccc(C)cc1C	-	-	.	-	-	?
CC(=O)N1CCCc2cc(S(=O)(=O)N(Cc3ccccc3)C(C)C)ccc21	.	-	.	.	.	.
CC(C)c1ccc2c(c1)C1(NN=C(c3ccccc3)S1)C(=O)N2 (stereo unspecified)	-	17µM	-	-	-	?
COc1ccccc1NC(=O)COC(=O)C1CCCC1	.	.	.	-	.	-
O=C(Nc1ccc(CN2CCCCC2)cc1)c1ccc2c(c1)OCO2	-	?	-	?	-	?
CCCCn1c(SCC(=O)NC(=O)Cc2ccccc2)nc2ccccc2c1=O	-	-	.	-	-	-
O=C(NC(=S)Nc1ccc(N2CCCCC2)c(Cl)c1)c1ccc2c(c1)OCCO2	-	?	-	-	-	-
Cc1ccc(NC(=O)/C=C/c2ccc3c(c2)OCO3)cc1S(=O)(=O)N1CCOCC1	-	11µM	-	-	-	?
SMILES	Rab9 promoter act	FLuc counter	SMN2 splice enh	ELG1 genotoxic	NPC1 promoter act	ELG1 repair inh
CC(C)c1ccc(OCc2cccc(C(=O)N/N=C/c3cccnc3)c2)cc1	?	0.849µM	0.224µM	0.461µM	0.282µM	?
CNC(=S)N/N=C/c1ccc2c(c1)OCCO2	-	?	-	?	-	?
CC(C)(C)C1CCC(=NOC(=O)c2ccc(F)cc2)CC1 (stereo unspecified)	-	19µM	-	-	-	-
O=S(=O)(NCC1(N2CCOCC2)CCCCC1)c1ccc(F)c(F)c1F	-	-	.	-	-	-
Cc1cc(C)c2nc(N3CCC(C(=O)NCc4cccnc4)CC3)sc2c1	-	?	-	-	-	-
O=S(=O)(Cc1ccccc1)N1CCN(Cc2ccc(Br)cc2)CC1	-	?	.	16.4µM	?	?
COc1ccc(-n2c(C)cc(/C=C/c3nc(O)c([N+](=O)[O-])c(=O)[nH]3)c2C)cc1	-	?	-	-	-	-
CC1(C)Cc2c(c(-c3ccco3)nc3sc4c(NCCCO)ncnc4c23)CO1	-	-	.	-	-	13µM
Cc1cn2c(=O)c(S(=O)(=O)NC(C)c3ccccc3)c(C)nc2s1 (stereo unspecified)	.	-	.	.	.	.
CNC(=O)c1c(Cl)cnn1-c1ccc(C)cc1	3.2µM	12µM	.	?	2.2µM	?
COc1coc(C(O)CN)cc1=O (stereo unspecified)	-	-	-	-	-	-
COCCn1c(SC(C)C(=O)NCC2CCCO2)nc2sc3c(c2c1=O)CCC3 (stereo unspecified)	-	-	.	-	-	?
COc1ccc(-c2csc(/N=C/N(C)C)n2)cc1OC	-	?	-	?	-	?
CC(=Nc1ccc(C)cc1C)c1sc2ccccc2c1O	3.5µM	0.76µM	11µM	?	?	?
C=C1C(C(=O)Nc2cccc(OC)c2)C1C(=O)Nc1cccc(OC)c1 (stereo unspecified)	-	-	-	-	-	-
COc1ccc(NC(=O)CSc2oc(-c3ccc(C)cc3)nc2S(=O)(=O)c2ccc(C)cc2)c(OC)c1	.	-	-	.	.	.
Cc1cccc(OCc2nc(CC(=O)Nc3ccc(Cl)cc3)cs2)c1	.	-	.	.	.	.
COC(=O)c1ccc(-c2noc(CN(Cc3ccncc3)CC3CCCO3)n2)cc1 (stereo unspecified)	-	-	.	-	-	-
Cc1cccc(-c2nc3cc(NC(=O)C4CCCO4)ccc3o2)c1 (stereo unspecified)	0.282µM	0.849µM	1µM	1.16µM	0.316µM	?
Cc1nnc(SCC(=O)Nc2nc(-c3ccc(F)cc3)cs2)[nH]c1=O	-	16.9µM	-	-	-	-
CCN1CCN(c2nc3c(c(=O)[nH]c(=O)n3C)n2Cc2ccccc2)CC1	-	-	.	-	-	-
Cc1cccc(C)c1OCC(=O)Nc1cccc(NC(=O)c2ccco2)c1	-	?	-	-	-	18µM
Cc1ccc(Nc2nnc(-c3ccc(C)c(S(=O)(=O)N4CCN(C)CC4)c3)c3ccccc23)c(C)c1	.	-	-	.	.	.
CCOC(=O)N1CCC(NC(=O)c2ccc(N3CCC4(CC3)OCCO4)c([N+](=O)[O-])c2)CC1	-	-	-	-	-	16µM
Cc1ccc(Cn2cc(/C=N/Nc3ccc([N+](=O)[O-])cn3)c3ccccc32)cc1	-	-	-	-	-	-
Nc1c(C(=O)Nc2ccc3c(c2)OCCO3)nnn1Cc1cccc(Br)c1	4µM	?	.	-	?	?
CC(=O)c1cccc(OCc2cc(C(=O)N(C)CCC3CCOCC3)no2)c1	?	16.9µM	.	-	-	?
Cn1c(=O)c2[nH]c(N3CCN(c4ccccc4)CC3)nc2n(C)c1=O	-	-	-	?	-	-
COc1ccc(NC(=O)CSc2nnc(NC(=O)Nc3ccc(OC)cc3)s2)cc1	.	0.379µM	.	.	.	.
CCC1CCC(C(=O)NC(C(=O)Nc2ccc3c(c2)OCCO3)C(C)C)CC1 (stereo unspecified)	-	?	-	16.4µM	-	?
